According to PubChem BioAssay (NCATS):
Records with an inconclusive call do not appear. Activity calls are given as the source filed them. Calls come from the whole dose curve; as a rule, active = well fitted cell-killing curve with a large enough effect; inconclusive = small, poorly fitted or top-dose-only effect, or effect the other way; inactive = flat fitted curve, though single readings scatter.

Legend:
Assay in all cases: Primary qHTS to identify gynecologic anti-cancer compounds using libraries of approved drugs and bioactive compounds (AID 1345084); note: nearly all actives have a fitted effect of over 55% in size
C33A = settings: Gynecologic cancer cell panel viability, ATPlite luminescence, 48 h; series mostly up to 57.5 µM
Procedure, shortened: (§1)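 ATP-based viability (ATPlite), 1,000 cells/well, 16 h pre-incubation, 48 h compound at 37 C, 5% CO2, 15 min RT before read.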

CAOV3 = settings: Gynecologic cancer cell panel viability, ATPlite luminescence, 48 h; series mostly up to 57.5 µM
Procedure, shortened: as §1

CASKI = settings: Gynecologic cancer cell panel viability, ATPlite luminescence, 48 h; series mostly up to 57.5 µM
Procedure, shortened: as §1

Es-2 = settings: Gynecologic cancer cell panel viability, ATPlite luminescence, 48 h; series mostly up to 57.5 µM
Procedure, shortened: as §1

HeLa = settings: Gynecologic cancer cell panel viability, ATPlite luminescence, 48 h; series mostly up to 57.5 µM
Procedure, shortened: as §1

Hek293T = settings: Gynecologic cancer cell panel viability, ATPlite luminescence, 48 h, control line for the selectivity index; series mostly up to 57.5 µM
Procedure, shortened: as §1

JEG-3 = settings: Gynecologic cancer cell panel viability, ATPlite luminescence, 48 h; series mostly up to 57.5 µM
Procedure, shortened: as §1

OV90 = settings: Gynecologic cancer cell panel viability, ATPlite luminescence, 48 h; series mostly up to 57.5 µM
Procedure, shortened: as §1

PA-1 = settings: Gynecologic cancer cell panel viability, ATPlite luminescence, 48 h; series mostly up to 57.5 µM
Procedure, shortened: as §1

Tov-21-G = settings: Gynecologic cancer cell panel viability, ATPlite luminescence, 48 h; series mostly up to 57.5 µM
Procedure, shortened: as §1

Tov112D = settings: Gynecologic cancer cell panel viability, ATPlite luminescence, 48 h; series mostly up to 57.5 µM
Procedure, shortened: as §1

SKOV3 = settings: Gynecologic cancer cell panel viability, ATPlite luminescence, 48 h; series mostly up to 57.5 µM
Procedure, shortened: as §1
% is set by controls: 0 for no effect and ±100 for the full control effect.

CC#CC(=O)N1CCC[C@H]1c1nc(-c2ccc(C(=O)Nc3ccccn3)cc2)c2c(N)nccn12
inactive: Potency (C33A) | Potency (CAOV3) | Potency (CASKI) | Potency (Es-2) | Potency (HeLa) | Potency (Hek293T) | Potency (JEG-3) | Potency (OV90) | Potency (PA-1) | Potency (Tov-21-G) | Potency (Tov112D)

C/C=C/C=C/C(O)=C1\C(O)=C(C)C(=O)[C@@]2(C)OC(=O)[C@@](C)(NC(=O)/C=C/C(=O)O)[C@@H]12
inactive: Potency (C33A) | Potency (CAOV3) | Potency (CASKI) | Potency (Es-2) | Potency (HeLa) | Potency (Hek293T) | Potency (JEG-3) | Potency (OV90) | Potency (SKOV3) | Potency (Tov-21-G) | Potency (Tov112D)

CC1=CC(=O)[C@]2(O[C@@H]3O[C@@H](C)[C@H](O)[C@@H](O)[C@H]3OC(=O)/C=C/c3ccccc3)C=CO[C@@H](O[C@@H]3O[C@H](CO)[C@@H](O)[C@H](O)[C@H]3O)[C@H]12
inactive: Potency (C33A) | Potency (CAOV3) | Potency (CASKI) | Potency (Es-2) | Potency (HeLa) | Potency (Hek293T) | Potency (JEG-3) | Potency (OV90) | Potency (PA-1) | Potency (Tov-21-G) | Potency (Tov112D)

CCOc1ccc(NC(=S)N2CCC(C(O)(c3ccccc3)c3ccccc3)CC2)cc1
inactive: Potency (C33A) | Potency (CAOV3) | Potency (CASKI) | Potency (Es-2) | Potency (HeLa) | Potency (Hek293T) | Potency (JEG-3) | Potency (OV90) | Potency (PA-1) | Potency (Tov-21-G) | Potency (Tov112D)

C[C@@H]1O[C@@H](O[C@@H]2[C@@H](O)[C@H](O[C@H]3[C@H](O[C@H]4CC[C@@]5(C)C(CC[C@]6(C)C5CC=C5[C@@H]7CC(C)(C)CC[C@]7(C(=O)O[C@@H]7O[C@H](CO)[C@@H](O)[C@H](O)[C@H]7O[C@@H]7O[C@@H](C)[C@H](O[C@@H]8O[C@@H](C)[C@H](O)[C@@H](O)[C@H]8O)[C@@H](O)[C@H]7O)CC[C@]56C)[C@@]4(C)CO)O[C@H](C(=O)O)[C@@H](O)[C@@H]3O)O[C@H](CO)[C@H]2O)[C@H](O)[C@H](O)[C@H]1O (some centres not stated)
inactive: activity change, negative = cytotoxicity (C33A) 0.245% [at 6.55 µM] | activity change, negative = cytotoxicity (CAOV3) 5.38% [at 6.55 µM] | activity change, negative = cytotoxicity (CASKI) 3.98% [at 6.55 µM] | activity change, negative = cytotoxicity (Es-2) -0.113% [at 6.55 µM] | activity change, negative = cytotoxicity (HeLa) 1.1% [at 6.55 µM] | activity change, negative = cytotoxicity (Hek293T) 2.2% [at 6.55 µM] | activity change, negative = cytotoxicity (JEG-3) 8.58% [at 6.55 µM] | activity change, negative = cytotoxicity (OV90) 6.41% [at 6.55 µM] | activity change, negative = cytotoxicity (PA-1) 2.55% [at 6.55 µM] | activity change, negative = cytotoxicity (Tov-21-G) -1.58% [at 6.55 µM] | activity change, negative = cytotoxicity (Tov112D) 10.3% [at 6.55 µM]

CC(CCC1(O)OC2CC3C4CCC5CC(O[C@@H]6O[C@H](CO)[C@@H](O)[C@H](O)[C@H]6O[C@@H]6O[C@@H](C)[C@H](O)[C@@H](O)[C@H]6O)C(O)CC5(C)C4CCC3(C)C2C1C)CO[C@@H]1O[C@H](CO)[C@@H](O)[C@H](O)[C@H]1O (some centres not stated)
inactive: activity change, negative = cytotoxicity (C33A) 3.88% [at 11.6 µM] | activity change, negative = cytotoxicity (CAOV3) -13.8% [at 11.6 µM] | activity change, negative = cytotoxicity (CASKI) -0.222% [at 11.6 µM] | activity change, negative = cytotoxicity (Es-2) -3.1% [at 11.6 µM] | activity change, negative = cytotoxicity (HeLa) 3.09% [at 11.6 µM] | activity change, negative = cytotoxicity (Hek293T) 17.8% [at 11.6 µM] | activity change, negative = cytotoxicity (JEG-3) -0.873% [at 11.6 µM] | activity change, negative = cytotoxicity (OV90) 22.7% [at 11.6 µM] | activity change, negative = cytotoxicity (SKOV3) 3.64% [at 11.6 µM] | activity change, negative = cytotoxicity (Tov-21-G) 6.58% [at 11.6 µM] | activity change, negative = cytotoxicity (Tov112D) 18.3% [at 11.6 µM]

Cc1[nH]nc(C(F)(F)F)c1Cc1sc2c(c1C(=O)N1C[C@](C)(O)CO1)c(=O)n(C)c(=O)n2C(C)C
inactive: Potency (C33A) | Potency (CAOV3) | Potency (CASKI) | Potency (Es-2) | Potency (HeLa) | Potency (Hek293T) | Potency (JEG-3) | Potency (OV90) | Potency (Tov-21-G) | Potency (Tov112D)

OC[C@H]1O[C@@H](O[C@H]2[C@H](OCCc3ccccc3)O[C@H](CO)[C@@H](O)[C@@H]2O)[C@H](O)[C@@H](O)[C@@H]1O
inactive: Potency (C33A) | Potency (CAOV3) | Potency (CASKI) | Potency (Es-2) | Potency (HeLa) | Potency (Hek293T) | Potency (JEG-3) | Potency (OV90) | Potency (SKOV3) | Potency (Tov-21-G) | Potency (Tov112D)

COC(=O)C1=CO[C@@H](O[C@@H]2O[C@H](CO)[C@@H](O)[C@H](O)[C@H]2O)[C@@H]2C(COC(C)=O)=C[C@H](O)[C@H]12
inactive: Potency (C33A) | Potency (CAOV3) | Potency (CASKI) | Potency (Es-2) | Potency (HeLa) | Potency (Hek293T) | Potency (JEG-3) | Potency (PA-1) | Potency (Tov-21-G) | Potency (Tov112D)

C[C@@H]1O[C@@H](O[C@H]2[C@H](OC(=O)[C@]34CCC(C)(C)C[C@H]3C3=CCC5[C@@]6(C)C[C@H](O)[C@H](O[C@@H]7O[C@H](CO)[C@@H](O)[C@H](O)[C@H]7O)[C@@](C)(CO)C6[C@H](O)C[C@@]5(C)[C@]3(C)CC4)OC[C@H](O)[C@@H]2O)[C@H](O)[C@H](O)[C@H]1O[C@@H]1OC[C@@H](O)[C@H](O[C@@H]2OC[C@](O)(CO)[C@H]2O)[C@H]1O (some centres not stated)
inactive: activity change, negative = cytotoxicity (C33A) 7.14% [at 6.55 µM] | activity change, negative = cytotoxicity (CAOV3) 10.8% [at 6.55 µM] | activity change, negative = cytotoxicity (CASKI) 15.5% [at 6.55 µM] | activity change, negative = cytotoxicity (Es-2) 6.38% [at 6.55 µM] | activity change, negative = cytotoxicity (HeLa) 4.34% [at 6.55 µM] | activity change, negative = cytotoxicity (Hek293T) 3.42% [at 6.55 µM] | activity change, negative = cytotoxicity (JEG-3) 3.02% [at 6.55 µM] | activity change, negative = cytotoxicity (OV90) 1.6% [at 6.55 µM] | activity change, negative = cytotoxicity (SKOV3) 1.77% [at 6.55 µM] | activity change, negative = cytotoxicity (Tov-21-G) -2.34% [at 6.55 µM] | activity change, negative = cytotoxicity (Tov112D) 7.29% [at 6.55 µM]

Cc1[nH]c2ccccc2c1C1=C(NCCc2ccc(F)cc2)C(=O)N(C)C1=O
inactive: Potency (C33A) | Potency (CAOV3) | Potency (CASKI) | Potency (Es-2) | Potency (HeLa) | Potency (Hek293T) | Potency (JEG-3) | Potency (OV90) | Potency (SKOV3) | Potency (Tov-21-G) | Potency (Tov112D)

O=C(C(c1ccccc1)c1ccccc1)N1CCN(CC(O)COc2cccc3ncccc23)CC1 (configuration not stated)
inactive: Potency (C33A) | Potency (CAOV3) | Potency (CASKI) | Potency (Es-2) | Potency (HeLa) | Potency (Hek293T) | Potency (JEG-3) | Potency (PA-1) | Potency (SKOV3) | Potency (Tov-21-G) | Potency (Tov112D)

CC1(C)CC[C@]2(C(=O)O)CC[C@]3(C)C(=CCC4[C@@]5(C)CC[C@H](O[C@@H]6O[C@H](C(=O)O)[C@@H](O[C@@H]7OC[C@@H](O)[C@H](O)[C@H]7O)[C@H](O)[C@H]6O)C(C)(C)C5CC[C@]43C)C2C1O (some centres not stated)
inactive: Potency (C33A) | Potency (CAOV3) | Potency (CASKI) | Potency (Es-2) | Potency (HeLa) | Potency (Hek293T) | Potency (JEG-3) | Potency (OV90) | Potency (SKOV3) | Potency (Tov-21-G) | Potency (Tov112D)

C/C(=C\CCC(C)CCO)C(=O)OC1(C)CCC2C(C(=O)O)=COC(OC3OC(CO)C(O)C(O)C3O)C21 (configuration not stated)
inactive: Potency (C33A) | Potency (CAOV3) | Potency (CASKI) | Potency (Es-2) | Potency (HeLa) | Potency (Hek293T) | Potency (JEG-3) | Potency (OV90) | Potency (Tov-21-G) | Potency (Tov112D)

CC1=CC(=O)CC(C)(C)[C@@]1(O)CC[C@@H](C)O[C@@H]1O[C@H](CO)[C@@H](O)[C@H](O)[C@H]1O
inactive: Potency (C33A) | Potency (CAOV3) | Potency (CASKI) | Potency (Es-2) | Potency (HeLa) | Potency (Hek293T) | Potency (JEG-3) | Potency (OV90) | Potency (SKOV3) | Potency (Tov-21-G) | Potency (Tov112D)

CCN(CC)Cc1ccc(C(=O)N(CCc2ccccc2OC)[C@@H]2CCNC2)cc1
inactive: Potency (C33A) | Potency (CAOV3) | Potency (CASKI) | Potency (Es-2) | Potency (HeLa) | Potency (Hek293T) | Potency (JEG-3) | Potency (PA-1) | Potency (SKOV3) | Potency (Tov-21-G) | Potency (Tov112D)

O=C(NCc1ccc(F)cc1)C(=O)c1c[nH]c2ccccc12
inactive: Potency (C33A) | Potency (CAOV3) | Potency (CASKI) | Potency (Es-2) | Potency (HeLa) | Potency (Hek293T) | Potency (JEG-3) | Potency (OV90) | Potency (SKOV3) | Potency (Tov-21-G) | Potency (Tov112D)

CC(C)[N+]1(C)C2CCC1CC(OC(=O)C(CO)c1ccccc1)C2 (configuration not stated)
inactive: Potency (C33A) | Potency (CAOV3) | Potency (CASKI) | Potency (Es-2) | Potency (HeLa) | Potency (Hek293T) | Potency (JEG-3) | Potency (OV90) | Potency (Tov-21-G) | Potency (Tov112D)

CC(C)CNCc1ccc(-c2ccccc2S(=O)(=O)N2CCCC2)cc1
inactive: Potency (C33A) | Potency (CAOV3) | Potency (CASKI) | Potency (Es-2) | Potency (HeLa) | Potency (Hek293T) | Potency (JEG-3) | Potency (PA-1) | Potency (SKOV3) | Potency (Tov-21-G) | Potency (Tov112D)

C/C=C/C=C/C(O)=C1\C(=O)[C@]2(C)C3C(C(=O)CC/C=C/C)=C(O)C4(C)C1[C@]1(C)O[C@@]4(O)[C@@]3(C)O[C@@]12O
inactive: Potency (C33A) | Potency (CAOV3) | Potency (CASKI) | Potency (Es-2) | Potency (HeLa) | Potency (Hek293T) | Potency (JEG-3) | Potency (PA-1) | Potency (SKOV3) | Potency (Tov-21-G) | Potency (Tov112D)

N[C@H]1Cc2ccccc2N(O)C1=O
inactive: Potency (C33A) | Potency (CAOV3) | Potency (CASKI) | Potency (Es-2) | Potency (HeLa) | Potency (Hek293T) | Potency (JEG-3) | Potency (PA-1) | Potency (SKOV3) | Potency (Tov-21-G) | Potency (Tov112D)
